# Gal4-VP16 FLuc = VP16 counterscreen qHTS for inhibitors of ROR gamma transcriptional activity; Drosophila S2 Gal4-VP16 UAS-luciferase, luminescence, 20 h; Potency, µM (titrated, usually from 53.6 µM), for the others: at the top dose activity, negative = inhibition, usual class: inhibitors; 310,000 tested, 3.5% active; AID 2546, 2010;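 further: Gal4-VP16 expression switched on by copper sulfate through the metallothionein promoter; potency means the concentration at half of the fitted maximal effect; nearly all actives have a fitted effect of over 50% in size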
# Six1-Eya2 inh = qHTS Assay for Inhibitors of the Six1/Eya2 Interaction; Homeobox protein SIX1 (Homo sapiens) + Protein phosphatase EYA2 (Homo sapiens), …; AlphaScreen GST-Six1/His-Eya2 binding, biochemical; active compounds read low; activity change, % (no concentration beside the values); 360,000 tested, 0.56% active; AID 651725, 2012; in the data active means activity change below about -65%; inconclusive means mostly about -30% to -63%
# Target sequence (O00167 whole entry, looked up): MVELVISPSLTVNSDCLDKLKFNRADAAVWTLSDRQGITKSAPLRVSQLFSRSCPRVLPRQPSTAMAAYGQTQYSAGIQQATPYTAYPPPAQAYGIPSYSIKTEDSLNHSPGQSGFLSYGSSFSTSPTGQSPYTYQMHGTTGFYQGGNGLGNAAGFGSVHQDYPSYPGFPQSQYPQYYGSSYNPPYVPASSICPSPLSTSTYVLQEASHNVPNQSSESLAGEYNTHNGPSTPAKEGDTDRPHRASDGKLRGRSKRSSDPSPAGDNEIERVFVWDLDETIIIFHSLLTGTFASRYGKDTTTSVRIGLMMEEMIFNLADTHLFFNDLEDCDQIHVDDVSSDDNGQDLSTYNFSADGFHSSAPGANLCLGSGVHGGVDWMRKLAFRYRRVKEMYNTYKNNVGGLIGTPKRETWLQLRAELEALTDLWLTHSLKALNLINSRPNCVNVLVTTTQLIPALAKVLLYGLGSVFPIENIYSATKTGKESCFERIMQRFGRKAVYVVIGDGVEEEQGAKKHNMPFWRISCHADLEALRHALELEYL
# Target sequence (Q15475 whole entry, looked up): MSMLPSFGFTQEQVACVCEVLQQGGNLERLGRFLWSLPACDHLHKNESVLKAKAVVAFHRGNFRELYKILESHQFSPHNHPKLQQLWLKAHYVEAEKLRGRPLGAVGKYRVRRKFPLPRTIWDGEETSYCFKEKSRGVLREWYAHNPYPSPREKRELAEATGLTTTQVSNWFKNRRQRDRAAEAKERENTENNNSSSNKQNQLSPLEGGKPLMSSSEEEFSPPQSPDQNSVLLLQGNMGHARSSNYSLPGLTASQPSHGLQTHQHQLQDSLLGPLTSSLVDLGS
#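 AlphaScreen with GST-Six1 and His-Eya2 (5X mix: 250 nM and 500 nM), glutathione donor and nickel acceptor beads; buffer 50 mM Tris pH 8.0, 300 mM NaCl, 1 mM TCEP; 1 h at 37 C in the dark.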
# PKM2 activator = qHTS Assay for Activators of Human Muscle isoform 2 Pyruvate Kinase; purified PKM2, Kinase-Glo ATP luminescence, activation; response scale: 0% is enzyme alone, no compound; 260,000 tested, 0.34% active; AID 1631, 2009; Pyruvate kinase PKM (Homo sapiens), P14618; Potency, µM (highest dose often 57.5 µM), for the others: top-dose activation, hits mostly activators; further: potency means the concentration at half of the fitted maximal effect; nearly all actives have a fitted effect of over 55% in size
#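 ATP formation by purified human PK-M2, quantified via coupled luciferase luminescence after 1 h at room temperature with 0.1 mM ADP and 0.5 mM PEP final.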
# RORgamma inh = qHTS for inhibitors of ROR gamma transcriptional activity; Potency, µM (doses to about 53.6 µM), inactives show at the top dose activity change, negative = inhibition, hits mostly inhibitors; AID 2551, 2010; 310,000 tested, 5.4% active; Drosophila S2 Gal4-RORgamma UAS-luciferase reporter, 20 h; Nuclear receptor ROR-gamma (Mus musculus), P51450; further: potency means the concentration at half of the fitted maximal effect; nearly all actives have a fitted effect of over 60% in size
#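 A Gal4/UAS one-hybrid system in insect cells: metallothionein-promoter Gal4–ROR gamma fusion plus Photinus luciferase reporter. Copper sulfate 700 uM final, 20 hr ambient incubation, luminescent detection after 10 min with reagent.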
# CtBP-E1A blk = qHTS Assay for Inhibitors of the CtBP/E1A Interaction; CtBP / adenovirus E1A interaction (AlphaScreen); AID 651724, 2012; 340,000 tested, 0.49% active; activity change, % (test concentration not listed); AlphaScreen GST-E1A/His-CtBP binding, 1536-well; active compounds read low; in the data active means activity change below about -65%; inconclusive means mostly about -30% to -63%
#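 GST-E1A and His-tagged CtBP (125 nM each as 5X stock) were preincubated with pin-transferred compound for 2 h at 37 °C in the dark, then glutathione donor and nickel acceptor beads were added for 1 h before AlphaScreen reading.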
# The depositor's hits bear a star; u = inconclusive; x = not tested or not shown; [ ] = dose if it differs, or a comment. An excerpt weighted towards active compounds, which were near 5.6% of everything screened. Unless noted, the call rests on the fitted dose curve; in most records, active means well fitted curve in the direction sought with a large enough effect; inconclusive means small, poorly fitted or top-dose-only effect, or another doubt; inactive means no such curve, though single readings can be large; an effect the other way counts as inactive or inconclusive. On the % scale 0 is the no-effect control and ±100 the full control effect.
SMILES,Gal4-VP16 FLuc,Six1-Eya2 inh,PKM2 activator,RORgamma inh,CtBP-E1A blk
Cc1cccc(-n2ncc3c2CCCC3NC(=O)CCN2Cc3ccccc3C2=O)c1C (stereo not drawn),-1%,19,16%,40%,5
N/C(=N\OC(=O)c1ccc(Br)o1)c1ccccn1,-2%,9,-35%,11µM*,-3
O=C(C1=C(O)/C(=C/c2ccc(O)cc2)CCC1)C(F)(F)F,u,3,10%,u,-2
Cc1cnc(CN(C)C(=O)CC2C(=O)NCCN2CCCc2ccccc2)[nH]1 (stereo not drawn),2%,0,0%,-6%,-2
O=c1[nH]c2ccc(Cl)cc2c(-c2ccccc2)c1N1CCOCC1,-29%,12,-8%,17%,-24
NC(=O)C1CCN(C(=O)Cc2ccsc2)CC1,23%,4,4%,13%,7
O=C(NCCCn1ccnc1)C(=O)NCC1OCCN1S(=O)(=O)c1ccc(Br)cc1 (stereo not drawn),-9%,0,10%,10%,10
COc1ccc(NC(=S)Nc2ccccc2OC)c(OC)c1,1%[10 µM],3,5%,14%,-1
Cc1cc(=O)oc(C)c1C(=O)Nc1cccc(F)c1,-3%,1,1%,26%,6
CCCCN1C[C@H](CSC)[C@@H](CC(=O)Nc2ccc(OC)cc2)C1=O,x,-2,x,x,-5
CC(C)C(C(=O)Nc1nccs1)c1ccc(Cl)cc1 (stereo not drawn),u,1,0%,14µM*,3
COc1ccc(Cl)c(Cn2c(NCc3ccco3)nc3c2c(=O)n(C)c(=O)n3C)c1,0.0089µM*,-17,28%,-43%,-3
COc1ccc(Cl)cc1/C=N/NC(=O)c1c(-c2ccccc2)noc1C,-14%,-6,x,u,1
CCCCCCCCOc1c(OC)cc(/C=C/C(=O)N2CCN(c3ccc(C)c(C)c3)CC2)cc1OC,0%,x,x,8%,x
O=C(CN1C(=O)/C(=C2\SC(=S)N(C3CCS(=O)(=O)C3)C2=O)c2ccccc21)Nc1ccccc1 (stereo not drawn),-21%,-19,-7%,0.89µM*,-1
N#C/C(=N\Nc1ccc(Cl)cc1)C(N)=S,6.3µM*,-10,-6%,4.5µM*,-8
O=C(CN1CCCCC1)NNc1nc(-c2ccccc2)c2cc(Br)ccc2n1,1.6µM*,-3,4%,0.5µM*,0
O=C(Nc1nnc(-c2ccc(Cl)cc2)o1)c1cccc(N2C(=O)CCC2=O)c1,2.2µM*,-26,-7%,3.2µM*,u
Cc1ccc(-c2ccc(/C=N/NC(=O)CN3CCCC3)o2)cc1Cl,-19%,-8,2%,11µM*,-9
Oc1ccc(C2=Nn3c(nnc3-c3ccco3)SC2)cc1O,-8%[0.365 µM],-89*,3%,0%,-94*
O=C(CCCOc1ccccc1)NC(=S)Nc1ccccc1,u,-1,0%,10µM*,0
COc1ccc(-c2nnc(SCC(=O)Nc3cc(F)ccc3C)o2)cc1,-28%,2,-4%,-40%,0
Cc1cc(C)c(-n2c(C)cc(/C=C3/NC(=O)NC3=O)c2C)c(C)c1,-2%,-13,-2%,-1%,-3
Cc1cc(C)cc(OCCCn2ccnc2)c1,x,-2,-3%,x,-8
Cc1cccc(C)c1NC(=S)Nc1ccc(Cl)c(Cl)c1,u,4,1%,6.3µM*,5
SMILES,Gal4-VP16 FLuc,Six1-Eya2 inh,PKM2 activator,RORgamma inh,CtBP-E1A blk
COc1ccc(NC(=S)NCc2ccc(F)cc2)c(OC)c1,u,-1,1%,13µM*,x
CCN(CC)c1ccc(C(=O)N/N=C(\C)c2ccc(O)cc2)cc1,-6%,2,5%,-33%,5
CCOc1ccc(NS(=O)(=O)c2cc(C(=O)N(CC)CC(=O)NCc3cccs3)ccc2C)cc1,x,-1,x,x,-6
Cc1ccc(-c2nc3ncccn3c2Nc2ccccc2C)o1,8%[10 µM],-5,11µM*,-5%,-16
COc1cccc(NC(=S)NCc2cccnc2)c1,-3%,9,0%,19%,-2
COc1ccc(S(=O)(=O)N2CCN(C(=O)NCc3ccccc3)CC2)cc1,2%,-1,7.1µM*,17%,-2
COc1cccc(Cn2c(NCC(C)C)nc3c2c(=O)n(C)c(=O)n3C)c1,u,-9,4%,26%,-4
O=C(NC1CCCc2c1cnn2-c1ccccc1F)c1ccncc1 (stereo not drawn),x,7,x,x,-12
Cc1cccc(C(=O)Nc2nnc(-c3ccncc3)o2)c1,2.8µM*,-27,-5%,3.2µM*,-25
CC(C)C[C@H](NC(=O)c1nc[nH]c1C(=O)NCC(=O)OC(C)(C)C)C(=O)OC(C)(C)C,u,2,-4%,7.1µM*,0
COc1ccc(C(=O)OCC(=O)Nc2c(C)n(C)n(-c3ccccc3)c2=O)cc1OC,x,2,x,x,2
Cc1ccc(/C=N/NC(=O)c2cccs2)o1,u,16,0%,u,1
CCCCc1ccc(NC(=S)N2CCCC2)cc1,10µM*,2,-7%,11µM*,5
COc1ccc(C2=CC(=O)N(Nc3ccccc3)C2=O)cc1,11µM*,1,18%,u,-2
COCCCNC(=S)N(Cc1ccccc1)Cc1ccccc1,u,8,9%,16µM*,1
O=C(CN(C(=O)c1csnn1)c1ccccc1C(F)(F)F)NC1CCCCC1,4%,-2,-6%,4%,15
O=C(Nc1ccccc1C(=O)O)/C(=C/c1ccc(Cl)cc1Cl)NC(=O)c1ccco1,-7%,-2,-7%,30%,-8
CCCNC(=O)Nc1nc(C(N)c2ccc(OC)cc2)cs1 (stereo not drawn),x,-65*,x,x,u
Cc1cc(C)nc(-n2nc(C)cc2NC(=O)CN2CCCC2)n1,-13%,6,-3%,11µM*,x

# Compound activity from PubChem.
